From PubChem BioAssay
“And” between values parts separate entries of the source, which are not always exact repeats. Identical values can stand only once. The source made the active and inactive calls. Unless noted, no stated cut-off is given here; in the data, active means parasite load remaining mostly below about 12% (no sharp cut-off); inactive means mostly above about 10%.

Tests used:
[1] = P. berghei load reduction in hepatocytes – cell-based, HepG2, luciferase luminescence, HepG2 viability, primary screen (AID 624349);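 further: 100% = mean of DMSO negative control wells on the same plate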; settings: P. berghei liver stage in HepG2, luciferase luminescence, concentration not given here; parasite load remaining: stronger effect = lower value; viability: measured here: HepG2 viability without parasites
[2] = EMT-state selective cytotoxicity in co-culture – imaging, PC-3E GFP, TEM4-18 mCherry, primary screen (AID 1345086;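 active means compounds killing one labelled cell type while sparing the other, by normalised counts and ratio limits, not self-fluorescent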;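 on all read-outs here: cells exposed to compound for 72 h before imaging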;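 on red/green cell ratio (normalised): normalised mesenchymal count divided by normalised epithelial count so high means epithelial killing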); settings: PC-3E GFP / TEM4-18 mCherry co-culture, imaging cell counts, at 1 µM; for red/green cell ratio (normalised): actives lie on both sides, counts scaled to control wells, 1 = unselective
[3] = viability loss with induced miR-34 in A549 – imaging, A549 dox-inducible miR-34, nuclei and caspase counts, primary screen (AID 1347080;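 active means compounds whose cell count with miR-34 switched on is under 0.7 times the count with it off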); settings: A549 miR-34 inducible, Hoechst nuclei count, 48 h
[4] = blockers of cellular phospholipid synthesis – cell-based, LOPAC library, screen 4, primary screen (AID 1347384; call rule not given here); settings: animal cells, phospholipid biosynthesis inhibition screen; at 10 µM
[5] = target: Mitogen-activated protein kinase 7 (Homo sapiens) (UniProt Q13164); assay: Gal4-ERK5 driven luciferase induction – cell-based, HTS, primary screen (AID 1508626;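 active means luciferase signal above three times the same-plate solvent-only control wells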;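 further: luciferase driven by Gal4-ERK5 fusion binding five Gal4 sites before minimal TATA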); settings: HeLa Gal4-ERK5 transactivation, 18 h, at 5 µM, stronger effect = higher value
Chain of Mitogen-activated protein kinase 7 (Homo sapiens) (Q13164 whole entry, looked up, the tested form may be a part): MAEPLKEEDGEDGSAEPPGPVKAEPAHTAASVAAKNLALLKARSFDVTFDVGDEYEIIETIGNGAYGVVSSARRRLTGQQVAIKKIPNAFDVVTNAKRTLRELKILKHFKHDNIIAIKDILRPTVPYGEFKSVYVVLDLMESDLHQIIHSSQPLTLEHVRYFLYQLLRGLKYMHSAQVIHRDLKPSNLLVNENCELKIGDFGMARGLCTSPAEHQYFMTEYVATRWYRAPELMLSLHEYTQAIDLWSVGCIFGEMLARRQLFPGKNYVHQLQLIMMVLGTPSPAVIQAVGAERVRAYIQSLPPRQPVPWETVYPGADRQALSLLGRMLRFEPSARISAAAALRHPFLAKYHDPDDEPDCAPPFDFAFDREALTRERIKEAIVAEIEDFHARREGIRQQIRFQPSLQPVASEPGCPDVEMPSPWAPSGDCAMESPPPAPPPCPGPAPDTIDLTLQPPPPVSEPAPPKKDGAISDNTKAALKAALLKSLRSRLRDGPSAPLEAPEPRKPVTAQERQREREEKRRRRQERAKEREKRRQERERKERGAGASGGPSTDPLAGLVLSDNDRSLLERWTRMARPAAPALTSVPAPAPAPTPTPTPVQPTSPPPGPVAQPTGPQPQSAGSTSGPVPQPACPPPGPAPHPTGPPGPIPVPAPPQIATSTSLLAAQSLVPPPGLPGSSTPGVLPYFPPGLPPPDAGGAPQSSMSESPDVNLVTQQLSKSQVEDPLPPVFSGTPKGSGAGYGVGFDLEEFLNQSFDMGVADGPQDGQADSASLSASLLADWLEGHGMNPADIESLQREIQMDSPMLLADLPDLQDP

[6] = measured here: epithelial PC-3E GFP cell survival
[7] = measured here: mesenchymal TEM4-18 mCherry cell survival
[8] = stronger effect = lower value, cell number ratio, induced over uninduced
[9] = measured here: relative caspase fold change +Dox/-Dox
[10] = measured here: total cells with miR-34 induction, stronger effect = lower value
[11] = measured here: total cells without miR-34 induction

Structure (SMILES)	parasite load remaining [1]	viability [1]	red/green cell ratio (normalised) [2]	normalised cell number [2, 6]	normalised cell number [2, 7]	fold change [3, 8]	fold change [3, 9]	cell count [3, 10]	cell count [3, 11]	outcome [4]	luciferase signal [5]
CC(C)c1c(C(=O)c2ccccc2)c(-c2ccccc2)c(-c2ccc(F)cc2)n1CC[C@@H](O)C[C@@H](O)CC(=O)O	174% (inactive) and 44.6% (inactive)	88% and 103%	0.86 (inactive)	1.3	1.12	0.867 (inactive)	3.4	9140	10500	–	–
NC(Cc1c[nH]c2ccccc12)C(=O)O (stereo not drawn)	149% (inactive) and 37.9% (inactive)	72.8% and 89.5%	1.24 (inactive)	0.98	1.22	0.933 (inactive)	2.24	11800	12700	–	–
CC1=C(C(=O)O)N2C(=O)[C@@H](NC(=O)C(N)c3ccc(O)cc3)[C@H]2SC1 (stereo partly drawn)	82.3% (inactive) and 62.8% (inactive)	75.2% and 100%	1.2 (inactive)	1.16	1.4	0.948 (inactive)	3.02	12000	12700	–	–
CC(C)=CCC/C(C)=C/COc1ccc2ccc(=O)oc2c1	–	–	1.07 (inactive)	0.93	0.99	–	–	–	–	inactive	76 AU (inactive)
CC(C)(O/N=C(\C(=O)N[C@@H]1C(=O)N2C(C(=O)[O-])=C(C[n+]3ccccc3)CSC12)c1csc(N)n1)C(=O)O (stereo partly drawn)	57.9% (inactive)	101%	0.74 (inactive)	1.28	0.94	0.922 (inactive)	3.92	12200	13200	–	–
COc1cc([C@@H]2c3cc4c(cc3C(OC3O[C@@H]5COC(C)O[C@H]5[C@H](O)[C@H]3O)C3COC(=O)[C@@H]32)OCO4)cc(OC)c1O (stereo partly drawn)	116% (inactive) and 63.3% (inactive)	71.1% and 87.6%	0.85 (inactive)	0.36	0.31	0.832 (inactive)	1.86	3220	3870	–	–
CCCCCCCCCCCCCCCC(=O)O[C@@H]1[C@@H](O)[C@@H](O)C([C@H](NC(=O)[C@@H]2C[C@@H](CCC)CN2C)[C@H](C)Cl)O[C@@H]1SC (stereo partly drawn)	57.3% (inactive)	113%	0.93 (inactive)	1.03	0.95	0.819 (inactive)	4.42	10800	13200	–	–
CC1C/C=C/C=C/C=C/C=C/C(O[C@@H]2O[C@H](C)[C@@H](O)[C@H](N)[C@@H]2O)CC2OC(O)(CC(O)CC3OC3/C=C/C(=O)O1)CC(O)C2C(=O)O (stereo partly drawn)	78.2% (inactive)	102%	1.02 (inactive)	1.04	1.06	0.858 (inactive)	2.95	11800	13800	–	–
